According to PubChem BioAssay (Tox21):
Unmarked numbers belong to inactive results. Results filed as inconclusive are left out. Entries that show only a call come without a potency. The source made the active and inactive calls. Unless noted, calls follow the shape of the full dose curve.

Assays:
[1] = Nuclear factor erythroid 2-related factor 2/antioxidant responsive element (Nrf2/ARE) small molecule agonists: qHTS cell viability counter screen in human keratinocytes (AID 1919968; active = well fitted curve in the direction sought with a large enough effect in the repeat runs; an effect the other way counts as inactive or inconclusive; also: nearly all actives have a fitted effect of over 55% in size; also: potency is read from the fitted curve at half-maximal effect)
Method in brief: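 Stably transfected HaCaT (KeratinoSens), 1,500/well. Test agents in DMSO were applied for 23 h, 37 C/5% CO2. CellTiter-Fluor was incubated 1 h before the fluorescence read.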

[2] = Nuclear factor erythroid 2-related factor 2/antioxidant responsive element (Nrf2/ARE) small molecule agonists: luciferase reporter gene qHTS assay in human keratinocytes (AID 1919969); also: nearly all actives have a fitted effect of over 35% in size; also: potency is read from the fitted curve at half-maximal effect
[3] = biological target: Gonadotropin-releasing hormone receptor (Homo sapiens) (UniProt P30968); test: Human gonadotropin-releasing hormone receptor (GnRHR) small molecule agonists, calcium flux assay in GnRHR-HEK293 cells (AID 1920063); also: nearly all actives have a fitted effect of over 35% in size
Gonadotropin-releasing hormone receptor (Homo sapiens), sequence (P30968 whole entry, looked up): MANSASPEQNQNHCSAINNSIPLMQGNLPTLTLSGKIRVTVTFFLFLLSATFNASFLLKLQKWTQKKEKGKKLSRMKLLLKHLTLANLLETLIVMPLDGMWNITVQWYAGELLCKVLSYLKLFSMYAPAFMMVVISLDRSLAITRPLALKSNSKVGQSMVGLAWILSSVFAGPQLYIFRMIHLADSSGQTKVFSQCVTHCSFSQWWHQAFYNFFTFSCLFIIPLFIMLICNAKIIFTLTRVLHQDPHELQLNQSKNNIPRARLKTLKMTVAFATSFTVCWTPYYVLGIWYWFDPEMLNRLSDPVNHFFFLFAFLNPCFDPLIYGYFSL
Method in brief: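 Stable human GnRHR HEK293 line. 18 h plating, then calcium dye for 1 h at 37 C. Agonist-mode compound addition from DMSO stocks; fluorescence monitored 3 min.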

[4] = biological target: KiSS-1 receptor (Homo sapiens) (UniProt Q969F8); test: Human kisspeptin (KISS1R) small molecule agonists, calcium flux assay in KISS1R-HEK293 cells (AID 1920064; active = well fitted curve in the direction sought with a large enough effect in the repeat runs; an effect the other way counts as inactive or inconclusive)
KiSS-1 receptor (Homo sapiens), sequence (Q969F8 whole entry, looked up): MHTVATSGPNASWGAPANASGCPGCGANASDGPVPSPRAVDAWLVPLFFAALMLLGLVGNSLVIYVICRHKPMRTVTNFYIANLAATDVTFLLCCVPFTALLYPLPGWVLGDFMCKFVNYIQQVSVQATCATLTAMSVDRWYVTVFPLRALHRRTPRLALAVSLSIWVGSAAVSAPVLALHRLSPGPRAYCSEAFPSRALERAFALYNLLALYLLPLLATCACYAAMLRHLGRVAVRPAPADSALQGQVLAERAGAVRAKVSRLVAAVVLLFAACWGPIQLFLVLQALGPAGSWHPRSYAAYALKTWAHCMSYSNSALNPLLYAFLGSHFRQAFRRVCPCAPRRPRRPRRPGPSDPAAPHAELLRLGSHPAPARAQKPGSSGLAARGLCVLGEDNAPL
Method in brief: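 After overnight (18 h) culture at 37 C/5% CO2, human KISS1R-HEK293 cells received calcium dye for 1 h, then test compound; emission at 540 nm (excitation 480 nm) was tracked for 3 min.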

[5] = G protein-coupled receptor (GPCR) small molecule agonists, calcium flux assay: HEK293 wild type cell line counter screen (AID 1920065)
Method in brief: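 Following 18 h incubation at 37 C/5% CO2, plates got calcium dye for 1 h; compounds, ATP or DMSO were then pinned in and fluorescence followed kinetically (480/540 nm).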

[6] = p53 small molecule agonists, cell-based qHTS assay with human liver microsomes (AID 1963577)
Method in brief: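 Cells carrying a p53-responsive bla reporter were rested 5 h (37 C, 5% CO2) before compound transfer. Human liver microsomes plus NADPH, 0.5 mg/mL final apiece, supplied metabolism during the 16 h 37 C exposure.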

[7] = p53 small molecule agonists, cell-based qHTS assay with rat liver microsomes (AID 1963578)
Method in brief: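 Fluorescence from a beta-lactamase reporter under a p53 response element was measured after cells had been incubated 16 h at 37 C with test compound and rat liver microsomes plus NADPH (0.5 mg/mL final each).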

[8] = p53 small molecule agonists, cell-based qHTS assay with rat liver microsomes: qHTS cell viability counter screen (AID 1963580); also: nearly all actives have a fitted effect of over 45% in size
Method in brief: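 Cytotoxicity counter screen: intracellular ATP measured by CellTiter-Glo luminescence in the same wells as the beta-lactamase reporter read, on HCT-116 p53RE-bla cells exposed 16 h at 37 C to compounds with rat liver microsomes and NADPH, each 0.5 mg/mL final.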

[9] = p53 small molecule agonists, cell-based qHTS assay: qHTS cell viability counter screen (AID 1963581); also: nearly all actives have a fitted effect of over 45% in size
Method in brief: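 qHTS counter screen: 16 h compound exposure at 37 C of p53RE-bla HCT-116 cells (4,000 per well, seeded 5 h prior), cell viability by ATP luminescence.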

[10] = p53 small molecule agonists, cell-based qHTS assay (AID 1963582; active = well fitted activation curve with a large enough effect in the signal ratio in the repeat runs, not every such curve was filed as active; the % refers to the signal ratio)
Method in brief: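 Measured: fluorescence from cleaved LiveBLAzer substrate. System: p53RE-bla cells, 16 h compound treatment at 37 C, 2 h substrate step at room temperature.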

[11] = biological target: 5-hydroxytryptamine receptor 2A (Homo sapiens) (UniProt P28223); test: 5-hydroxytryptamine receptor 2A (HTR2A) small molecule antagonists, cell-based qHTS assay (AID 1963586); also: nearly all actives have a fitted effect of over 45% in size
5-hydroxytryptamine receptor 2A (Homo sapiens), sequence (P28223 whole entry, looked up): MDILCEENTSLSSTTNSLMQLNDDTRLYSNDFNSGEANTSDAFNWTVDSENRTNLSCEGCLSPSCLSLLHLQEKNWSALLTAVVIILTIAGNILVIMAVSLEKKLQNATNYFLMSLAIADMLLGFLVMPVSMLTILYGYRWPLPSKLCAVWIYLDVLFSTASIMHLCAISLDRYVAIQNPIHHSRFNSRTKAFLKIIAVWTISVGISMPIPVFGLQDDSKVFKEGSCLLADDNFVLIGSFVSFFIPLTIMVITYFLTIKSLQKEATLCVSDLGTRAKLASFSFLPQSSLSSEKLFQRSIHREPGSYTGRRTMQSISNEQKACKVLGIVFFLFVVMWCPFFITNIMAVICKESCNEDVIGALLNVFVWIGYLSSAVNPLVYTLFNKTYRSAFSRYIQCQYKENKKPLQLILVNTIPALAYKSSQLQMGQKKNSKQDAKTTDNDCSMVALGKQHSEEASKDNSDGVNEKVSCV
Method in brief: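 CHO cells stably expressing human HTR2A were plated for 18 h at 37 C, then loaded with calcium dye for 1 h. Compounds were preincubated 5 min at room temperature before DOI (4 nM solution) was added. Kinetic fluorescence was read for 3 min.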

[12] = biological target: 5-hydroxytryptamine receptor 2A (Homo sapiens) (UniProt P28223); test: 5-hydroxytryptamine receptor 2A (HTR2A) small molecule agonists, cell-based qHTS assay (AID 1963587); also: nearly all actives have a fitted effect of over 30% in size
Method in brief: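 CHO cells stably expressing human HTR2A, plated 18 h, loaded with calcium dye 1 h at 37 C. Agonist mode: compounds added and intracellular calcium fluorescence recorded kinetically for 2 min at 1 sec intervals.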

[13] = biological target: Muscarinic acetylcholine receptor M1 (Homo sapiens) (UniProt P11229); test: Cholinergic receptor muscarinic 1 (CHRM1) small molecule antagonists, cell-based qHTS assay (AID 1963588); also: nearly all actives have a fitted effect of over 40% in size
Muscarinic acetylcholine receptor M1 (Homo sapiens), sequence (P11229 whole entry, looked up): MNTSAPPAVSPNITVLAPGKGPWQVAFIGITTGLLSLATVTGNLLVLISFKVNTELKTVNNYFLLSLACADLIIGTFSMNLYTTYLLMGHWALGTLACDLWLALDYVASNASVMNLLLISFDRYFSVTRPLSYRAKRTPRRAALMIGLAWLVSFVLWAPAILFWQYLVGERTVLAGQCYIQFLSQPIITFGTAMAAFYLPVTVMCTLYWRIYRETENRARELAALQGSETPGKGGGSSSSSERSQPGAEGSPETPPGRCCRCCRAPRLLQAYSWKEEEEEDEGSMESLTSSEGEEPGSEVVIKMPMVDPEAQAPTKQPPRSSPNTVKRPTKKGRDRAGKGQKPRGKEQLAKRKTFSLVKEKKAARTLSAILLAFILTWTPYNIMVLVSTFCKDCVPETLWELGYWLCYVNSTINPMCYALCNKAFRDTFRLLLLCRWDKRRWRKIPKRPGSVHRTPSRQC
Method in brief: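 Compounds were tested at 15 concentrations in three independent runs. Dye-loaded CHRM1-CHO cells were exposed 5 min at room temperature before stimulation by acetylcholine added at 50nM. Intracellular calcium was read kinetically on FDSS for 3 min.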

[14] = biological target: Muscarinic acetylcholine receptor M1 (Homo sapiens) (UniProt P11229); test: Cholinergic receptor muscarinic 1 (CHRM1) small molecule agonists, cell-based qHTS assay (AID 1963589); also: nearly all actives have a fitted effect of over 35% in size
Method in brief: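 Kinetic fluorescence (1 s intervals) of calcium-sensitive dye in human M1 CHO cells after compound addition; cells pre-incubated 18 h at 37 C/5% CO2 and dye-loaded 1 h.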

[15] = cAMP Responsive Elements (CRE) small molecule agonists, cell-based qHTS assay (AID 1963590)
Method in brief: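 Test agents in DMSO were incubated 3 h at 37 C/5% CO2 with CRE-bla HEK 293T cells seeded 18 h earlier; LiveBLAzer B/G FRET substrate was added and read after 2 h at room temperature.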

[16] = biological target: D(2) dopamine receptor (Homo sapiens) (UniProt P14416); test: Dopamine D2 receptor (DRD2) small molecule antagonists, cell-based qHTS assay (AID 1963595; active = well fitted inhibition curve with a large enough effect in the signal ratio in the repeat runs, with a control signal flat; the % refers to the signal ratio)
D(2) dopamine receptor (Homo sapiens), sequence (P14416 whole entry, looked up): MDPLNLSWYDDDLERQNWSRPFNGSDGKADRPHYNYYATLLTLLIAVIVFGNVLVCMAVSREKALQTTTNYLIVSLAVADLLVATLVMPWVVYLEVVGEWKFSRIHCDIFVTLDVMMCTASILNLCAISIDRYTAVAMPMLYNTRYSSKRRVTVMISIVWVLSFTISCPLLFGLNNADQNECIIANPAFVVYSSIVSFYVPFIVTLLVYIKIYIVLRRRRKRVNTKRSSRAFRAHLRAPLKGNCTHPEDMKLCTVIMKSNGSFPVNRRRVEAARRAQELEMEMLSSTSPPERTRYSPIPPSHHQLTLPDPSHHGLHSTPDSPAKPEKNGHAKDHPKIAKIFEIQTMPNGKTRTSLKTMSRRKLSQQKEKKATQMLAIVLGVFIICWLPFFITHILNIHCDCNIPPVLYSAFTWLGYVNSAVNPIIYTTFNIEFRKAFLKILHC
Method in brief: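 Antagonist mode in DRD2-HEK293 cells: after compound addition with 0.1 mM Ro20-1724, cells received quinpirole (12 nM) and NKH477 (200 nM) for 30 min at room temperature; HTRF cAMP read after 1 h detection.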

[17] = cAMP Responsive Elements (CRE) small molecule antagonists, cell-based qHTS assay (AID 1963591; active = well fitted inhibition curve with a large enough effect in the signal ratio in the repeat runs, not every such curve was filed as active; the % refers to the signal ratio)
Method in brief: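 Reporter line CRE-bla HEK 293T in dialyzed-FBS DMEM; cells preincubated 18 h, treated 3 h with compound plus NKH477 (0.25 uM final); LiveBLAzer FRET, 2 h RT.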

[18] = biological target: Beta-2 adrenergic receptor (Homo sapiens) (UniProt P07550); test: Adrenergic beta2 receptor (ADRB2) small molecule antagonists, cell-based qHTS assay (AID 1963592); also: series mostly up to about 92 µM; nearly all actives have a fitted effect of over 50% in size
Beta-2 adrenergic receptor (Homo sapiens), sequence (P07550 whole entry, looked up): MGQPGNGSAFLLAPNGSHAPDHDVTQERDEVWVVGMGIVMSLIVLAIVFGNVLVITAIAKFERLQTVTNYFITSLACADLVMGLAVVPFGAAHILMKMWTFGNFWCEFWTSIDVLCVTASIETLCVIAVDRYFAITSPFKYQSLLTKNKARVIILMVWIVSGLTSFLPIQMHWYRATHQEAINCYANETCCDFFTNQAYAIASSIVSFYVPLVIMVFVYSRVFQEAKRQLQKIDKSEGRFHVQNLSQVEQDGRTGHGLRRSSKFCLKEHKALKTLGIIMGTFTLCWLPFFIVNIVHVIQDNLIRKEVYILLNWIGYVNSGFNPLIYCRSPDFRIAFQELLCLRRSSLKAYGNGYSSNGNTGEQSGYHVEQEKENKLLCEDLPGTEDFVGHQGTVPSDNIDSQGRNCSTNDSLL
Method in brief: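 Assay format: CHO-ADRB2 cells, 18-20hr seeding at 37C/5% CO2, then compound plus 1nM isoproterenol agonist mix for 0.5hr RT. Homogeneous time-resolved fluorescence cAMP detection after 1hr, expressed as 665/615 nm ratio.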

[19] = biological target: D(2) dopamine receptor (Homo sapiens) (UniProt P14416); test: Dopamine D2 receptor (DRD2) small molecule agonists, cell-based qHTS assay (AID 1963594); also: nearly all actives have a fitted effect of over 35% in size
Method in brief: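 HEK293 cells stably expressing human DRD2, pre-treated with PDE inhibitor Ro20-1724 (0.1 mM final) and compound 10 min at room temperature, then stimulated with NKH477 (200nM […]) for 30 min. cAMP read by HTRF (665/620 nm).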

SMILES	Potency [1]	Potency [2]	Potency [3]	outcome [4]	outcome [5]	Potency [6]	Potency [7]	Potency [8]	Potency [9]	Potency [10]	Potency [11]	Potency [12]	Potency [13]	Potency [14]	Potency [15]	Potency [16]	Potency [17]	Potency [18]	Potency [19]
CC(C)CC(C)CC(C)CC(C)COC(=O)c1ccccc1C(=O)OCC(C)CC(C)CC(C)CC(C)C (stereo not given)	inactive	inactive	inactive	inactive	inactive	inactive	inactive	inactive	inactive	inactive	inactive	inactive	inactive	inactive	inactive	inactive			
C=CC(C)C#N (stereo not given)	inactive	inactive	inactive	inactive	inactive	inactive	inactive	inactive	inactive	inactive	inactive	inactive	inactive	inactive		inactive	inactive	inactive	inactive
CC(Oc1cc(Cl)ccc1Cl)C(=O)O (stereo not given)	inactive	inactive	inactive	inactive	inactive	inactive	inactive	inactive	inactive	inactive	inactive	inactive	inactive	inactive		inactive		inactive	inactive
CCOC(=O)[C@H](CCc1ccccc1)N[C@@H](C)C(=O)N1Cc2cc(OC)c(OC)cc2C[C@H]1C(=O)O	inactive	inactive	inactive	inactive	inactive	inactive	inactive	inactive	inactive	inactive	inactive	inactive	inactive	inactive		inactive		inactive	inactive
CC(C)(C)C1CCC(=O)CC1	inactive	68.6 µM (active)	inactive	inactive	inactive	inactive	inactive	inactive	inactive	inactive	inactive	inactive	inactive	inactive	inactive	inactive	inactive	inactive	inactive
COc1ccc(S(=O)(=O)N2c3ccc(Cl)cc3[C@@](O)(c3ccccc3Cl)[C@H]2C(=O)N2CCC[C@@H]2C(N)=O)cc1OC	inactive	inactive	inactive	inactive	inactive	inactive	inactive	inactive	inactive	inactive	inactive	inactive	inactive	inactive	inactive	inactive		inactive	inactive
CCCCCCCCN(C)CCCCCCCC	inactive	inactive	inactive	inactive	inactive	inactive	inactive	inactive	inactive	inactive	inactive	inactive		inactive	inactive	inactive	inactive	inactive	inactive
CCCCCC#CC(=O)OC	inactive	inactive	inactive	inactive	inactive	inactive	inactive	inactive	inactive	inactive	inactive	inactive	inactive	inactive	inactive	inactive	inactive	inactive	inactive
Cc1ccc(=O)n(-c2ccccc2)c1	inactive	inactive	inactive	inactive	inactive	inactive	inactive	inactive	inactive			inactive	inactive	inactive	inactive	inactive	inactive	inactive	inactive
COc1cc(C(=O)NC2CCCNC2)cc(OC)c1OC (stereo not given)	inactive	inactive	inactive	inactive	inactive	inactive	inactive	inactive	inactive	inactive					inactive	inactive	inactive	inactive	inactive
CCCCCCCCC(=O)Cl	inactive	inactive	inactive	inactive	inactive	inactive	inactive	inactive	inactive	inactive		inactive	inactive	inactive		inactive	inactive	inactive	inactive
Cc1ccc(-n2[nH]c(C)c(N=Nc3cccc(-c4cccc(C(=O)O)c4)c3O)c2=O)cc1C	26.6 µM (active)	inactive	inactive	inactive	inactive	inactive	inactive	inactive	inactive			inactive	inactive	inactive		inactive	inactive	inactive	inactive
NC(=O)NC(=O)Cc1ccccc1	inactive	inactive	inactive	inactive	inactive	inactive	inactive	inactive	inactive	inactive					inactive	inactive	inactive	inactive	
O=C(O)Cc1ccccc1Oc1ccc(Cl)cc1Cl	inactive	inactive	inactive	inactive	inactive	inactive	inactive	inactive	inactive			inactive	inactive	inactive		inactive	inactive	inactive	inactive
O=Cc1cccc(Br)c1	inactive	inactive	inactive	inactive	inactive	inactive	inactive	inactive	inactive		inactive	inactive	inactive	inactive	inactive	inactive	inactive	inactive	inactive
